Bioassay records as filed in PubChem BioAssay.
The entries come from a sample that favours hits as a whole.
Shiga toxin inh: Shiga toxin inhibition. Vero cells, Shiga toxin protein synthesis inhibition reporter. inhibition, % at 38.7 µM. 290,000 tested, 9.2% active; in the data active = inhibition mostly above about 28%, no sharp cut-off; inactive = mostly below about 43%
AMA1-RON2 inh: disrupts binding of P. falciparum AMA1 to RON2; AlphaScreen AMA1-biotinylated RON2 peptide binding; Potency, µM (top dose mostly 58.2 µM), most hits filed as inhibitors; 360,000 tested, 0.2% active; AID 720542; active = well fitted inhibition curve with a large enough effect; inconclusive = small, poorly fitted or top-dose-only effect; inactive = no such curve, though single readings can be large or run the other way; note: nearly all actives have a fitted effect of over 45% in size
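AMA1 (3D7) with his tag at 25 nM final met compounds first, then biotinylated RON2 peptide at 25 nM; detection used donor plus acceptor beads, 10 µg/mL apiece, read by AlphaScreen after 30 min at room temperature.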
Lassa entry inh: Lassa virus entry inhibition; Lassa virus pseudotype entry inhibition, cell reporter; Potency, µM (highest dose often 37.9 µM), usual class: inhibitors; 300,000 tested, 1.2% active; AID 540256; calls by dose curve; tested in HEK293 cells; note: nearly all actives have a fitted effect of over 50% in size
Cycloheximide cs: counter-screen hit for Shiga toxin inhibitors, cycloheximide | cell reporter, cycloheximide protein synthesis inhibition counterscreen | max response, % | 300,000 tested, 12% active | AID 2314; in the data active = max response mostly above about 13%, no sharp cut-off; inactive = mostly below about 14%; note: read at 38.3 µM for the half of the compounds with a filed dose
MARV entry inh: inhibitors of Marburg virus binding or cell entry; AID 540276; Marburg virus pseudotyped entry inhibition, cell reporter; Potency, µM (highest dose often 37.8 µM), hits mostly inhibitors; 300,000 tested, 1.8% active; calls by dose curve; tested in HEK293 cells
Of the large screens only hits and unclear results are named; the others gave an inactive call.

CCCCN(C)C(=S)Nc1ccc2nc(N3CCN(CC)CC3)cc(C)c2c1	Shiga toxin inh 82 (no result: Lassa entry inh, MARV entry inh)
Cc1noc(C)c1C(=O)N(CC(=O)Nc1ccc(Cl)c(C(F)(F)F)c1)Cc1ccco1	none (no result: Shiga toxin inh, Lassa entry inh, Cycloheximide cs, MARV entry inh)
Cc1ccccc1-c1ccc2n1Cc1cnnn1-c1ccccc1-2	AMA1-RON2 inh 25µM (no result: Shiga toxin inh, Lassa entry inh, Cycloheximide cs, MARV entry inh)
Cc1c(C(=O)Nc2ccccc2F)cnn1-c1ccccc1	Shiga toxin inh 80, Cycloheximide cs 57 (no result: Lassa entry inh, MARV entry inh)
CCN(CC)c1ccc2cc(-c3nc(-c4ccccc4F)no3)c(=O)oc2c1	none (no result: Shiga toxin inh, AMA1-RON2 inh, Cycloheximide cs, MARV entry inh)
COc1ccc(CNS(=O)(=O)c2ccc(F)c(C(=O)Nc3ccccc3OC)c2)cc1	none (no result: Lassa entry inh, MARV entry inh)
COc1ccc(OC)c(/C=N/N(C)c2ccccc2)c1	Cycloheximide cs 36
CCN1CCN(c2cc(C)c3cc(NC(=S)N(C)Cc4ccccc4)ccc3n2)CC1	Lassa entry inh inconclusive, MARV entry inh inconclusive
CN(C)c1ccc(CCc2ccc(N)cc2)cc1	AMA1-RON2 inh inconclusive (no result: Shiga toxin inh, Cycloheximide cs)
O=C(COC(=O)c1ccc[nH]c1=O)Nc1cc(S(=O)(=O)N2CCCCCC2)ccc1Cl	none (no result: Shiga toxin inh, Cycloheximide cs)
CCOC(=O)c1[nH]c2ccccc2c1NC(=O)c1ccccc1F	MARV entry inh inconclusive (no result: Shiga toxin inh, AMA1-RON2 inh, Cycloheximide cs)
Clc1ccc(Cc2nc(-c3cccnc3)no2)cc1	Cycloheximide cs 17
CCCCN(CC)C(=S)Nc1ccc2nc(N3CCN(C)CC3)cc(C)c2c1	Cycloheximide cs 28 (no result: Lassa entry inh, MARV entry inh)
CCN(Cc1ccccc1)C(=O)Cn1c(=O)n(-c2ccc(Cl)cc2)c(=O)c2c(C)c(C)sc21	none (no result: Shiga toxin inh, AMA1-RON2 inh, Cycloheximide cs)
CCOc1nc(NCc2ccco2)nc(Nc2ccc(OC)cc2)n1	Cycloheximide cs 27
CCCCN(C)CCNC(=S)Nc1ccc2nc(N3CCN(CC)CC3)cc(C)c2c1	Lassa entry inh 7.1µM, MARV entry inh inconclusive
CCOc1cc(CN2CCC(CO)(Cc3cccc(C(F)(F)F)c3)CC2)ccc1OC	MARV entry inh 4.5µM
COc1ccc(CNC(=O)CCc2c(C)nc3c(c2C)c(=O)n(C)c(=O)n3C)cc1	none (no result: Shiga toxin inh, AMA1-RON2 inh, Cycloheximide cs)
Cc1c(C(=O)Oc2cccc3ccccc23)cnn1-c1ccccc1	Shiga toxin inh 151, Cycloheximide cs 45
Nc1ccc(N(c2ccccc2)c2ccc(N)cc2)cc1	AMA1-RON2 inh inconclusive, MARV entry inh inconclusive
Cc1ccc2nc(-c3ccc(S(=O)(=O)N4CCOCC4)cc3)cn2c1	Cycloheximide cs 24 (no result: AMA1-RON2 inh, Lassa entry inh, MARV entry inh)
Cc1ccn2cc(-c3ccc(S(=O)(=O)N4CCOCC4)cc3)nc2c1	Cycloheximide cs 48 (no result: AMA1-RON2 inh, Lassa entry inh)
Nc1ccccc1C(=O)N=Nc1[nH]c(N)c2ccccc12	Shiga toxin inh 16, Lassa entry inh inconclusive, Cycloheximide cs 44, MARV entry inh inconclusive
CCOc1nc(NCCO)nc(Nc2ccc([N+](=O)[O-])cc2)n1	AMA1-RON2 inh inconclusive
CCCCNC(=O)CCC(=O)Nc1ccc2nc(N3CCN(C)CC3)cc(C)c2c1	none (no result: Lassa entry inh, MARV entry inh)
CC(C)C(C(=O)Nc1ccc2c(c1)OCCO2)N1C(=O)c2ccccc2C1=O (stereo not given)	none
CCOc1nc(NCc2ccco2)nc(Nc2ccccc2F)n1	Shiga toxin inh active, Cycloheximide cs 27, MARV entry inh inconclusive
COc1ccccc1Oc1ccc2c(c1)C(=O)N(c1cccc3ncccc13)C2=O	Shiga toxin inh 66, Cycloheximide cs 41, MARV entry inh inconclusive
CC(=O)c1cccc(NC(=O)C2CCCN(c3nnc(-n4cccc4)s3)C2)c1 (stereo not given)	none (no result: Shiga toxin inh, AMA1-RON2 inh, Cycloheximide cs, MARV entry inh)
CCc1ccc(NC(=O)c2cnn(-c3ccccc3)c2C)cc1	Shiga toxin inh 59, Lassa entry inh inconclusive, Cycloheximide cs 63, MARV entry inh 10µM
COc1ccccc1COC(=O)C(NC(=O)c1ccc(C)cc1)C(C)C (stereo not given)	Lassa entry inh inconclusive (no result: Shiga toxin inh, Cycloheximide cs)
OC(CCN1CCCCC1)(c1ccccc1)C1CCCCC1 (stereo not given)	MARV entry inh 5µM (no result: Lassa entry inh)
COc1ccc(CN(C)C(=O)CCCNC(=O)c2ccc(Cl)cc2)cc1	Lassa entry inh inconclusive, MARV entry inh inconclusive
Cc1cc(C)cc(OCc2nc(-c3cccnc3)no2)c1	none
c1ccc(Oc2ccc(-c3ccnc4ncnn34)cc2)cc1	Lassa entry inh inconclusive, MARV entry inh inconclusive
CC(C)(C)c1ccc(S(=O)(=O)NCC(=O)N2CCN(Cc3ccccc3)CC2)cc1	MARV entry inh inconclusive
CCN(CC)c1ccc2nc3c4ccccc4c(=O)cc-3oc2c1	Shiga toxin inh 65, Cycloheximide cs 52 (no result: Lassa entry inh, MARV entry inh)
COc1cc(/C=N/N(C)c2ccccc2)cc(Cl)c1O	Lassa entry inh inconclusive, Cycloheximide cs 38
Cc1ccc(Nc2nnc(-c3ccc(C)c(S(=O)(=O)N4CCN(C)CC4)c3)c3ccccc23)c(C)c1	none (no result: Shiga toxin inh, AMA1-RON2 inh, Cycloheximide cs)
COc1ccc(S(=O)(=O)N/N=C/c2ccc(OCCN3CCOCC3)c(OC)c2)cc1	Lassa entry inh inconclusive, Cycloheximide cs 20, MARV entry inh inconclusive
